Consider 40 compounds from PubChem BioAssay (Tox21).

Structures are written as SMILES. Records with an inconclusive call do not appear. Entries that show only a call come without a potency. Calls of active or inactive are those of the source. Calls come from the whole dose curve.

The experiment in a line: qHTS assay to identify small molecule agonists of the endoplasmic reticulum stress response signaling pathway - cell viability counter screen (AID 1159517). Note: nearly all actives have a fitted effect of over 50% in size. The conditions noted are these: ESRE-bla HeLa viability, CellTiter-Glo luminescence, 5 h; series mostly up to 61 µM. The source says: U.S. Tox21 Program National Center for Advancing Translational Sciences [NCATS] NIH Chemical Genomics Center [NCGC] U.S. Environmental Protection Agency [EPA] National Institutes of Environmental Health Sciences [NIEHS] National Toxicology Program [NTP] U.S. Food and Drug Administration [FDA] Tox21 Assay Overview: Endoplasmic Reticulum (ER) plays an important role in cellular signaling, protein folding/maturation, stress response, lipid biosynthesis, calcium storage and release etc. Under stress conditions, proteins in ER misfold or unfold, and leading to the expression of ER stress responsive genes. ER stress has been associated with a variety of pathophysiological conditions such as cancer, inflammation, neurodegenerative diseases, diabetes, ischemic heart disease etc. To identify the compounds that induce ER stress response, an ER stress reporter cell line, CellSensor ESRE-bla HeLa (Life Technologies, Carlsbad, CA) containing a beta-lactamase reporter gene under control of the Endoplasmic reticulum Stress Response Element (ESRE) was used to screen Tox21 10K compound library. The cytotoxicity of the Tox21 compound library against the ESRE-bla HeLa cell line was tested in parallel by measuring cell viability using the CellTiter-Glo assay in the same wells.
Tox21 Assay Protocol Summary: ESRE-bla HeLa cells were dispensed at 1,500 cells/6 uL of assay medium per well into black wall/clear-bottom 1536-well plates using a Multidrop Combi (ThermoFisher Scientific, Waltham, MA) dispenser. After the assay plates were incubated at 37 C and 5% CO2 for an overnight, 23 nL of compounds dissolved in DMSO, positive controls or DMSO only was transferred to the assay plate by a Pintool station (Kalypsys, San Diego, CA). The assay plates were incubated at 37 C and 5% CO2 for 5 hr. One uL of LiveBLAzer B/G FRET substrate (Life Technologies) was added using a FRD (Flying Reagent Dispenser, Aurora Discovery, San Diego, CA) and the plates were incubated at room temperature for 2 hr. Fluorescence intensity (405 nm excitation, 460 nm and 530 nm emissions) was measured using an Envision plate reader (PerkinElmer, Shelton, CT). For cytotoxicity, 4 ul/well of CellTiter-Glo reagent was added into the assay plates using an FRD. After 30 min incubation at room temperature, the luminescence intensity was measured using a ViewLux plate reader (PerkinElmer).
Consider `O=[N+]([O-])c1ccccc1C(F)(F)F`, for which the Potency result was “inactive”.
On to `CC(CN1c2ccccc2Sc2ccccc21)N(C)C` (stereo not given), for which the Potency entry was “inactive”.
With `O=C1OC(=O)c2c(Cl)c(Cl)c(Cl)c(Cl)c21`, the Potency result was “inactive”.
To `CN1Cc2c(N)cccc2C(c2ccccc2)C1` (stereo not given) belongs “inactive”.
To `CC1(C)[C@@H](O[C@H]2O[C@H](C(=O)O)[C@@H](O)[C@H](O)[C@H]2O[C@@H]2O[C@H](C(=O)O)[C@@H](O)[C@H](O)[C@H]2O)CC[C@]2(C)[C@H]3C(=O)C=C4[C@@H]5C[C@@](C)(C(=O)O)CC[C@]5(C)CC[C@@]4(C)[C@]3(C)CC[C@@H]12` belongs “inactive”; to `COc1c2ccoc2cc2oc(=O)ccc12`, “inactive”; to `CC(C)c1ccc(C(C)C)cc1`, “inactive”.
To `OC[C@H]1O[C@@H](Oc2ccc(O)cc2)[C@H](O)[C@@H](O)[C@@H]1O` belongs “inactive”.
With `OCC(O)CS` (stereo not given), the Potency entry is “inactive”.
Regarding `NC(=O)NC(N)=O`, the Potency result is “inactive”.
The same measure for `CC(=O)Nc1ccc(CC(=O)O)cc1`: “inactive”.
Turning to `Cc1ncc(CO)c(CO)c1O`, the Potency result was “inactive”.
The same measure for `CN1CCCC1=O`: “inactive”; for `CCc1cccc(CC)c1N`: “inactive”.
To `CCCCCC(C)=O` belongs “inactive”; to `OCCOCCOCCOCCOCCO`, “inactive”.
Regarding `CCCCCCCC(=O)O`, the Potency entry is “inactive”.
To `O=C1O[C@H]([C@H](O)CO)C(O)=C1O` belongs “inactive”.
As to `COc1c(Cl)ccc(Cl)c1C(=O)O`, the Potency result is “inactive”.
As to `O=C(O)C1=NN(c2ccc(S(=O)(=O)O)cc2)C(=O)C1`, the Potency result was “inactive”.
With `CC(=O)OC(C)(C)C1CC=C(C)CC1` (stereo not given), the Potency result is “inactive”.
To `CCOC(=O)CC(=O)OCC` belongs “inactive”.
The same measure for `CC(=O)OC/C=C(\C)CCC=C(C)C`: “inactive”.
Turning to `Cc1cc(C)cc(O)c1`, the Potency result was “inactive”.
As for `OCC(CO)(CO)CO`, the Potency entry is “inactive”.
To `COC(=O)OC` belongs “inactive”; to `Cc1ccncc1`, “inactive”; to `CCCOC(=O)NCCCN(C)C`, “inactive”.
Turning to `CC(C)=CCC/C(C)=C/C=O`, the Potency result was “inactive”.
For the compound `COc1ccc([C@@H]2CC(=O)c3c(O)cc(O[C@@H]4O[C@H](CO[C@@H]5O[C@@H](C)[C@H](O)[C@@H](O)[C@H]5O)[C@@H](O)[C@H](O)[C@H]4O)cc3O2)cc1OC`, the Potency result was “inactive”.
As for `Brc1ccc(Oc2ccc(Br)cc2)cc1`, the Potency result is “inactive”.
The same measure for `Cc1nnc(NS(=O)(=O)c2ccc(N)cc2)s1`: “inactive”; for `CC(=O)CC(=O)N(C)C`: “inactive”; for `CCCCC(=O)O`: “inactive”.
`Oc1ccc(Cc2ccccc2O)cc1`: the Potency result was “inactive”.
To `Cc1ccc([N+](=O)[O-])cc1N` belongs “inactive”; to `O=Cc1ccc(CO)o1`, “inactive”.
Regarding `Cc1ccccc1C=O`, the Potency result was “inactive”.
For `OCc1ccc(Cl)cc1Cl`, the Potency result is “inactive”.
The same measure for `CCn1cc(C(=O)O)c(=O)c2cc3c(cc21)OCO3`: “inactive”.
